Results from PubChem BioAssay (Tox21).
Records with an inconclusive call do not appear. Entries that show only a call come without a potency. Calls of active or inactive are those of the source. The call rests on the fitted dose curve; in most records, active means well fitted cell-killing curve with a large enough effect in the repeat runs; inconclusive means weak or mixed curves; inactive means no such curve, though single readings can be large or run the other way.

test: qHTS assay to identify small molecule antagonists of the androgen receptor (AR) signaling pathway - cell viability counter screen (AID 743033; further: nearly all actives have a fitted effect of over 45% in size); conditions: AR-bla HEK293 viability, CellTiter-Glo luminescence, 16 h; series mostly up to 58.5 µM

Compound | Potency
C=C(C)C(=O)OCCN(C)C | inactive
S=C(S)NCCNC(=S)S | inactive
Cc1ccc(C(C)c2ccc(C)c(C)c2)cc1C | inactive
CCCCOC(=O)/C=C\C(=O)OCCCC | inactive
CC(C)(C)C1CCCCC1O (stereo unspecified) | inactive
O=C(O)Cc1cc(I)c(Oc2ccc(O)c(I)c2)c(I)c1 | inactive
CN1CCC(=C2c3ccccc3C=Cc3ccccc32)CC1 | inactive
N[C@H]1C(O)O[C@H](CO)[C@H](O)[C@@H]1O (stereo partly specified) | inactive
CC1CCc2cc(F)cc3c(=O)c(C(=O)O)cn1c23 (stereo unspecified) | inactive
CN(c1nccc(=O)[nH]1)C1CCN(c2nc3ccccc3n2Cc2ccc(F)cc2)CC1 | inactive
Cc1cccc(C(C)(C)C)c1O | inactive
C=Cc1c(C)c2cc3[nH]c(cc4nc(cc5nc(cc1[nH]2)C(C)=C5CCC(=O)O)C(CCC(=O)O)=C4C)c(C)c3C=C | inactive
CCCCCC/C=C/C=O | inactive
NC(=S)N/N=C/c1cccnc1 | inactive
Nc1nc(N)c2nc(CNc3ccc(C(=O)N[C@@H](CCC(=O)O)C(=O)O)cc3)cnc2n1 | inactive
CCOc1cc(OCC)c(C(=O)CCC(=O)O)cc1OCC | inactive
